Data taken from PubChem BioAssay (NCATS).
Values joined by “and” are separate entries in the source; they are usually repeats but may differ in a detail not shown here. Equal entries are not always repeated. Records with an inconclusive call do not appear. Where a call stands in place of a potency, no number is given. Active and inactive are the calls of the source. Calls come from the whole dose curve; as a rule, active = well fitted curve in the direction sought with a large enough effect; inconclusive = small, poorly fitted or top-dose-only effect, or another doubt; inactive = no such curve, though single readings can be large; an effect the other way counts as inactive or inconclusive.

Tests used:
MCC-13 = assay: qHTS assay to identify novel small-molecules to repurpose for Merkel cell carcinoma treatment (AID 1296009); settings: MCC and control cell lines, CellTiter-Glo viability, 72 h; series mostly up to 46 µM; note: nearly all actives have a fitted effect of over 60% in size
Summary of the method: (§1)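 qHTS format: cells treated with library compounds in DMSO across 8 (NPC) or 11 (MIPE) concentrations. Readout after 72 hr at 37 degree celsius was CellTiter-Glo luminescence.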

MCC-26 = assay: as above; settings: MCC and control cell lines, CellTiter-Glo viability, 72 h; series mostly up to 46 µM
Summary of the method: as §1

MKL-1 = assay: as above; settings: MCC and control cell lines, CellTiter-Glo viability, 72 h; series mostly up to 46 µM
Summary of the method: as §1

UISO = assay: as above; settings: MCC and control cell lines, CellTiter-Glo viability, 72 h; series mostly up to 46 µM
Summary of the method: as §1

C33A = assay: Primary qHTS to identify gynecologic anti-cancer compounds using libraries of approved drugs and bioactive compounds (AID 1345084); settings: Gynecologic cancer cell panel viability, ATPlite luminescence, 48 h; series mostly up to 57.5 µM; note: nearly all actives have a fitted effect of over 55% in size
Summary of the method: (§2)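 Luminescence from the ATPlite ATP-monitoring reagent indicates viable cell number; lower signal means cytotoxicity. Cells received compound 16 h after seeding and were exposed for 48 h across five concentrations.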

CAOV3 = assay: as above; settings: Gynecologic cancer cell panel viability, ATPlite luminescence, 48 h; series mostly up to 57.5 µM
Summary of the method: as §2

CASKI = assay: as above; settings: Gynecologic cancer cell panel viability, ATPlite luminescence, 48 h; series mostly up to 57.5 µM
Summary of the method: as §2

MKL-2 = assay: qHTS assay to identify novel small-molecules to repurpose for Merkel cell carcinoma treatment (AID 1296009); settings: MCC and control cell lines, CellTiter-Glo viability, 72 h; series mostly up to 46 µM; note: nearly all actives have a fitted effect of over 60% in size
Summary of the method: as §1

WaGa = assay: as above; settings: MCC and control cell lines, CellTiter-Glo viability, 72 h; series mostly up to 46 µM
Summary of the method: as §1

NIH3T3 = assay: as above; settings: MCC and control cell lines, CellTiter-Glo viability, 72 h; at 44.8 µM (top of the series) unless noted
Summary of the method: as §1
Potency is the fitted concentration of half-maximal effect.

Row | SMILES | Potency (MCC-13) | Potency (MCC-26) | Potency (MKL-1) | Potency (UISO) | Potency (C33A) | Potency (CAOV3) | Potency (CASKI) | Potency (MKL-2) | Potency (WaGa) | outcome (NIH3T3)
1 | CC1COC2(c3ccccc3Cl)c3cc(Cl)ccc3NC(=O)CN12 (configuration not stated) | inactive | inactive | inactive | inactive | inactive | inactive | inactive | – | – | –
2 | CC[n+]1c(-c2ccccc2)c2cc(N)ccc2c2ccc(N)cc21 | – | – | 0.668 µM (active) | 7.5 µM (active) | 1.12 µM (active) | 12.6 µM (active) | 20 µM (active) | 0.944 µM (active) | 0.75 µM (active) | –
3 | CN(C)C(=S)SSC(=S)N(C)C | – | 0.299 µM (active) | 0.596 µM (active) | 0.211 µM (active) | 1.26 µM (active) | 11.2 µM (active) | inactive | 0.596 µM (active) | 0.668 µM (active) | –
4 | COc1cc(CC(C)N)c(OC)cc1Br (configuration not stated) | – | – | – | – | – | inactive | – | 3.18 µM (active) | 50.4 µM (active) | –
5 | CNC(C)Cc1ccc2c(c1)OCO2 (configuration not stated) | inactive | – | – | – | inactive | inactive | inactive | inactive | – | –
6 | CC[C@H](O)C(C[C@H](C)N(C)C)(c1ccccc1)c1ccccc1 | – | – | – | – | inactive | – | – | – | – | –
7 | C[C@@H]1C[C@@H]([C@H](O)CC2CC(=O)NC(=O)C2)C(=O)[C@@H](C)C1 | 944 nM (active) and 4.69 µM (active) | – | 1.66 µM (active) | 1.06 µM (active) and 1.18 µM (active) | – | 25.1 µM (active) | – | 2.09 µM (active) | 5.9 µM (active) | –
8 | Oc1ccc([C@H]2CNCc3c2ccc(O)c3O)cc1O | inactive | inactive | – | inactive | inactive | inactive | inactive | 13.3 µM (active) | – | –
9 | CC(C)[N+](C)(CCC(C(N)=O)(c1ccccc1)c1ccccc1)C(C)C | inactive | inactive | – | inactive | – | inactive | inactive | – | 23.7 µM (active) | inactive
10 | Clc1ccc(CSC(Cn2ccnc2)c2ccc(Cl)cc2Cl)cc1 (configuration not stated) | – | – | – | 26.6 µM (active) | – | – | inactive | 13.3 µM (active) | – | –
11 | CCC(=O)C(CCN(C)C)(c1ccccc1)c1ccccc1 | inactive | inactive | inactive | inactive | inactive | inactive | inactive | – | – | –
12 | COc1ccc2c3c1O[C@H]1[C@@H](O)C=C[C@H]4[C@@H](C2)N(C)CC[C@@]341 | 23.8 µM (active) | – | 10.7 µM (active) | 15 µM (active) | – | – | 31.6 µM (active) | 2.12 µM (active) | 5.34 µM (active) | –
13 | CN(C)CCc1c[nH]c2ccc(O)cc12 | inactive | – | inactive | 53.4 µM (active) | inactive | – | inactive | – | – | inactive [at 92 µM]
14 | CCCCCCCCCCCC[N+](C)(C)CCOc1ccccc1 | – | 23.7 µM (active) | 2.66 µM (active) | 9.44 µM (active) | – | – | – | 1.06 µM (active) | 4.22 µM (active) | –
15 | CN1C(=O)[C@@H](NC(=O)c2cc3ccccc3[nH]2)N=C(c2ccccc2)c2ccccc21 | inactive | – | inactive | – | inactive | – | – | inactive | inactive | –
16 | CC[C@H]1C[C@@H]2C[C@H]3c4[nH]c5ccc(OC)cc5c4CCN(C2)[C@@H]13 | inactive | inactive | – | – | inactive | inactive | inactive | – | 42.4 µM (active) | –
17 | C#C[C@]1(O)CC[C@H]2[C@@H]3CCC4=CC(=O)CCC4=C3C=C[C@@]21CC | inactive | inactive | inactive | – | inactive | inactive | inactive | – | – | –
18 | CCC(OC(C)=O)C(CC(C)NC)(c1ccccc1)c1ccccc1 (configuration not stated) | – | – | – | 49.1 µM (active) | – | 39.8 µM (active) | – | – | – | –
19 | Cc1nnc2n1-c1sc(CCc3ccc(CC(C)C)cc3)cc1C(c1ccccc1Cl)=NC2C (configuration not stated) | – | inactive | – | 16.8 µM (active) | – | – | inactive | 11.9 µM (active) | – | –
20 | CCO[C@H]1O[C@@H]2OC3(C)CC[C@H]4[C@H](C)CC[C@@H]([C@H]1C)[C@@]24OO3 | inactive | inactive | inactive | – | inactive | inactive | inactive | – | 18.8 µM (active) | –
21 | CNC(=O)Oc1cccc2ccccc12 | – | – | – | – | inactive | inactive | inactive | – | – | –
22 | O=C1NCN(c2ccccc2)C12CCN(CCCOc1ccc(F)cc1)CC2 | inactive | – | inactive | inactive | inactive | inactive | inactive | inactive | inactive | –
23 | C[C@]12CC[C@H](O)CC1=CC[C@@H]1[C@@H]2CC[C@]2(C)C(=O)CC[C@@H]12 | – | – | – | – | inactive | inactive | inactive | – | – | –
